From PubChem BioAssay AID1159580 (chemical genetic matrix, 2015)
The campaign covered roughly 5,500 compounds. About 2,000 (36%) were called active. Roughly 18% stayed inconclusive and do not appear here. Some of the results follow. Unmarked numbers belong to inactive results. Rule as the data show it: active = normalized growth mostly below about 0.91 (no sharp cut-off); inconclusive = no clear call, values can overlap the other calls; inactive = mostly above about 0.92.

Test: chemical genetic growth profiling, strain panel (AID 1159580);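 also: tested at 20 µM; growth read once vehicle control cultures reached saturation at 30 °C; 1 = growth at the plate median or of vehicle wells; lower values mean less growth of the strain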
Details: growth OD

COc1ccc2c(c1C(C)C)CCC1C(C)(C)C(=O)CCC21C (stereo unspecified)
normalized growth (S. cerevisiae deletion strains, locus YAL013W, strain DEP1, active compounds read low): 1
normalized growth (S. cerevisiae deletion strains, locus YBR021W, strain FUR4, active compounds read low): 1
normalized growth (S. cerevisiae deletion strains, locus YBR229C, strain ROT2, active compounds read low): 0.988
normalized growth (S. cerevisiae deletion strains, locus YCL029C, strain bik1, active compounds read low): 0.955
normalized growth (S. cerevisiae deletion strains, locus YDL035C, strain GPR1, active compounds read low): 0.972
normalized growth (S. cerevisiae deletion strains, locus YDL074C, strain BRE1, active compounds read low): 0.969
normalized growth (S. cerevisiae deletion strains, locus YDL101C, strain DUN1, active compounds read low): 0.996
normalized growth (S. cerevisiae deletion strains, locus YDL134C, strain PPH21, active compounds read low): 0.976
normalized growth (S. cerevisiae deletion strains, locus YDL185W, strain tfp1, active compounds read low): 0.982
normalized growth (S. cerevisiae deletion strains, locus YDL192W, strain arf1, active compounds read low): 0.974
normalized growth (S. cerevisiae deletion strains, locus YDR101C, strain arx1, active compounds read low): 0.981
normalized growth (S. cerevisiae deletion strains, locus YDR150W, strain NUM1, active compounds read low): 0.96
normalized growth (S. cerevisiae deletion strains, locus YDR162C, strain NBP2, active compounds read low): 0.983
normalized growth (S. cerevisiae deletion strains, locus YDR318W, strain mcm21, active compounds read low): 0.968
normalized growth (S. cerevisiae deletion strains, locus YDR388W, active compounds read low): 0.977
normalized growth (S. cerevisiae deletion strains, locus YDR502C, strain sam2, active compounds read low): 0.982
normalized growth (S. cerevisiae deletion strains, locus YEL061C, strain CIN8, active compounds read low): 0.988
normalized growth (S. cerevisiae deletion strains, locus YER110C, active compounds read low): 0.982
normalized growth (S. cerevisiae deletion strains, locus YER155C, strain BEM2, active compounds read low): 0.991
normalized growth (S. cerevisiae deletion strains, locus YER167W, strain BCK2, active compounds read low): 0.95
normalized growth (S. cerevisiae deletion strains, locus YGL078C, strain dbp3, active compounds read low): 0.977
normalized growth (S. cerevisiae deletion strains, locus YGL086W, strain mad1, active compounds read low): 0.961
normalized growth (S. cerevisiae deletion strains, locus YGL248W, strain PDE1, active compounds read low): 0.976
normalized growth (S. cerevisiae deletion strains, locus YGR078C, strain PAC10, active compounds read low): 1
normalized growth (S. cerevisiae deletion strains, locus YGR135W, strain pre9, active compounds read low): 0.984
normalized growth (S. cerevisiae deletion strains, locus YGR229C, strain SMI1, active compounds read low): 0.974
normalized growth (S. cerevisiae deletion strains, locus YGR252W, strain gcn5, active compounds read low): 0.98
normalized growth (S. cerevisiae deletion strains, locus YHR030C, strain SLT2, active compounds read low): 0.979
normalized growth (S. cerevisiae deletion strains, locus YHR079C, strain IRE1 (second series), active compounds read low): 0.96
normalized growth (S. cerevisiae deletion strains, locus YHR094C, strain hxt1, active compounds read low): 0.974
normalized growth (S. cerevisiae deletion strains, locus YHR129C, strain ARP1, active compounds read low): 0.983
normalized growth (S. cerevisiae deletion strains, locus YHR200W, strain rpn10, active compounds read low): 0.955
normalized growth (S. cerevisiae deletion strains, locus YIL066C, strain RNR3, active compounds read low): 0.979
normalized growth (S. cerevisiae deletion strains, locus YIL073C, strain SPO22, active compounds read low): 0.921
normalized growth (S. cerevisiae deletion strains, locus YIL125W, strain kgd1, active compounds read low): 0.971
normalized growth (S. cerevisiae deletion strains, locus YIR030C, strain dcg1, active compounds read low): 0.97
normalized growth (S. cerevisiae deletion strains, locus YJL095W, strain BCK1, active compounds read low): 0.954
normalized growth (S. cerevisiae deletion strains, locus YJL134W, strain LCB3, active compounds read low): 0.983
normalized growth (S. cerevisiae deletion strains, locus YJL168C, strain set2, active compounds read low): 0.984
normalized growth (S. cerevisiae deletion strains, locus YJL187C, strain SWE1 (second series), active compounds read low): 0.986
normalized growth (S. cerevisiae deletion strains, locus YJR043C, strain POL32, active compounds read low): 0.962
normalized growth (S. cerevisiae deletion strains, locus YJR075W, strain HOC1, active compounds read low): 1
normalized growth (S. cerevisiae deletion strains, locus YKL009W, strain mrt4, active compounds read low): 0.966
normalized growth (S. cerevisiae deletion strains, locus YKL068W, active compounds read low): 0.976
normalized growth (S. cerevisiae deletion strains, locus YKL085W, strain MDH1 (second series), active compounds read low): 0.967
normalized growth (S. cerevisiae deletion strains, locus YKL085W, strain MDH1, active compounds read low): 0.967
normalized growth (S. cerevisiae deletion strains, locus YKL190W, strain CNB1, active compounds read low): 0.988
normalized growth (S. cerevisiae deletion strains, locus YKR001C, strain vps1, active compounds read low): 0.979
normalized growth (S. cerevisiae deletion strains, locus YLR039C, strain RIC1, active compounds read low): 0.995
normalized growth (S. cerevisiae deletion strains, locus YLR058C, strain SHM2, active compounds read low): 0.981
normalized growth (S. cerevisiae deletion strains, locus YLR102C, strain apc9, active compounds read low): 0.978
normalized growth (S. cerevisiae deletion strains, locus YLR262C, strain YPT6, active compounds read low): 0.994
normalized growth (S. cerevisiae deletion strains, locus YLR268W, strain sec22, active compounds read low): 0.995
normalized growth (S. cerevisiae deletion strains, locus YLR330W, strain CHS5, active compounds read low): 0.985
normalized growth (S. cerevisiae deletion strains, locus YLR342W, strain FKS1 (second series), active compounds read low): 0.973
normalized growth (S. cerevisiae deletion strains, locus YLR371W, strain rom2, active compounds read low): 0.979
normalized growth (S. cerevisiae deletion strains, locus YLR418C, strain cdc73, active compounds read low): 0.946
normalized growth (S. cerevisiae deletion strains, locus YML016C, strain PPZ1, active compounds read low): 0.978
normalized growth (S. cerevisiae deletion strains, locus YML032C, strain rad52, active compounds read low): 0.964
normalized growth (S. cerevisiae deletion strains, locus YML124C, strain tub3, active compounds read low): 0.961
normalized growth (S. cerevisiae deletion strains, locus YMR078C, strain ctf18, active compounds read low): 0.96
normalized growth (S. cerevisiae deletion strains, locus YMR223W, strain ubp8, active compounds read low): 0.959
normalized growth (S. cerevisiae deletion strains, locus YMR263W, strain SAP30, active compounds read low): 1.01
normalized growth (S. cerevisiae deletion strains, locus YMR307W, strain GAS1, active compounds read low): 0.84
normalized growth (S. cerevisiae deletion strains, locus YNL067W, strain RPL9B, active compounds read low): 1.01
normalized growth (S. cerevisiae deletion strains, locus YNL128W, strain TEP1, active compounds read low): 1.01
normalized growth (S. cerevisiae deletion strains, locus YNL153C, strain GIM3, active compounds read low): 1
normalized growth (S. cerevisiae deletion strains, locus YNL233W, strain BNI4, active compounds read low): 0.98
normalized growth (S. cerevisiae deletion strains, locus YNL250W, strain rad50, active compounds read low): 0.972
normalized growth (S. cerevisiae deletion strains, locus YNL271C, strain bni1, active compounds read low): 0.977
normalized growth (S. cerevisiae deletion strains, locus YNL298W, strain CLA4, active compounds read low): 0.982
normalized growth (S. cerevisiae deletion strains, locus YNL307C, strain MCK1, active compounds read low): 0.854 (active)
normalized growth (S. cerevisiae deletion strains, locus YNL322C, strain KRE1, active compounds read low): 0.992
normalized growth (S. cerevisiae deletion strains, locus YNR052C, strain pop2, active compounds read low): 0.991
normalized growth (S. cerevisiae deletion strains, locus YOL006C, strain TOP1, active compounds read low): 0.896
normalized growth (S. cerevisiae deletion strains, locus YOL012C, strain htz1): 1.19
normalized growth (S. cerevisiae deletion strains, locus YOL147C, strain pex11, active compounds read low): 0.975
normalized growth (S. cerevisiae deletion strains, locus YOR061W, strain CKA2, active compounds read low): 0.977
normalized growth (S. cerevisiae deletion strains, locus YOR069W, strain VPS5, active compounds read low): 0.983
normalized growth (S. cerevisiae deletion strains, locus YOR136W, strain idh2, active compounds read low): 0.981
normalized growth (S. cerevisiae deletion strains, locus YOR144C, strain elg1, active compounds read low): 0.978
normalized growth (S. cerevisiae deletion strains, locus YOR184W, strain ser1, active compounds read low): 0.899
normalized growth (S. cerevisiae deletion strains, locus YOR316C, strain cot1, active compounds read low): 0.967
normalized growth (S. cerevisiae deletion strains, locus YPL055C, strain LGE1, active compounds read low): 1.01
normalized growth (S. cerevisiae deletion strains, locus YPL241C, strain CIN2, active compounds read low): 0.984
normalized growth (S. cerevisiae deletion strains, locus YPR119W, strain clb2, active compounds read low): 0.971
normalized growth (S. cerevisiae deletion strains, locus YPR141C, strain kar3, active compounds read low): 0.97
normalized growth (S. cerevisiae deletion strains, locus YPR163C, strain tif3, active compounds read low): 0.984
normalized growth (S. cerevisiae deletion strains, locus YPR167C, strain met16, active compounds read low): 0.97
normalized growth (S. cerevisiae deletion strains, strain wtn01, active compounds read low): 0.975
normalized growth (S. cerevisiae strains, strain wild type, active compounds read low): 0.998
